Source: ChEMBL document CHEMBL3988442, “University of Dundee, Small-Polar-MMV Screening Library” (2021)

Target: T1, Methionyl-tRNA synthetase, putative (Leishmania donovani (strain BPK282A1)) (UniProt E9BF75)
T1 sequence (whole entry): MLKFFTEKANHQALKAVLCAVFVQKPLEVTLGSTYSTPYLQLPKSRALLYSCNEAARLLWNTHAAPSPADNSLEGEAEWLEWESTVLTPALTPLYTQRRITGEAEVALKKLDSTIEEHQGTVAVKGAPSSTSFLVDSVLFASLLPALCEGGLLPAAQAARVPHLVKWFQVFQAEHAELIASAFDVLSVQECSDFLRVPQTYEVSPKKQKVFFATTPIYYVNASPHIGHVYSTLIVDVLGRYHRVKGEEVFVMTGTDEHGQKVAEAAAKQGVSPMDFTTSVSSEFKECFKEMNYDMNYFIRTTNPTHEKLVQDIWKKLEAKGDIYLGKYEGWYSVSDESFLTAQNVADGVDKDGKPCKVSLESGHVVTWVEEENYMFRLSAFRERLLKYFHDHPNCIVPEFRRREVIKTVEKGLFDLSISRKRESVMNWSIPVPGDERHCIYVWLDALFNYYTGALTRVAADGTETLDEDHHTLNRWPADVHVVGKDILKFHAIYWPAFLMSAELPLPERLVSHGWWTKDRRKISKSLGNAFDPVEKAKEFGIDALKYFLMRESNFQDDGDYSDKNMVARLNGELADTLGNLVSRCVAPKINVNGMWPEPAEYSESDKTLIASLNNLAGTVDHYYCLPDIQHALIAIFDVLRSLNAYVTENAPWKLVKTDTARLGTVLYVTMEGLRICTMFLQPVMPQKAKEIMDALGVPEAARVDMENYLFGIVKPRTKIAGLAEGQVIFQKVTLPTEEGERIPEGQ
Test: Leishmania donovani Methionine tRNA synthetase (LdMetRS):v7. Dose response assay
Type: functional
Set-up: conc 80 nM, time 150 minutes

## CN(c1nc(NCCO)c2cnn(C)c2n1)C1CCS(=O)(=O)C1 (stereo not drawn)
MAX_EFFECT 9.248554913
  PXC50: < 4

## CN(CCO)c1nc(NCCO)c2cnn(C)c2n1
MAX_EFFECT 9.248554913
  PXC50: < 4

## Clc1cc(Cl)cc(CNC2COC2)c1
MAX_EFFECT 15.10516252
  PXC50: < 2.7

## c1ccc(-c2nc(N3CCOCC3)c3sccc3n2)cc1
MAX_EFFECT 16.2962963
  PXC50: < 4

## Cn1ncc2c(NCCO)nc(NC3CCOCC3)nc21
MAX_EFFECT 17.34104046
  PXC50: < 4

## Clc1cc(Cl)cc(CNCC2CCOCC2)c1
MAX_EFFECT 17.78202677
  PXC50: < 2.7

## Cc1cnn(C)c1CNCc1cc(Cl)cc(Cl)c1
MAX_EFFECT 20.07648184
  PXC50: < 2.7

## Cn1ncc2c(NCCO)nc(NCCS(=O)(=O)N3CCOCC3)nc21
MAX_EFFECT 23.12138728
  PXC50: < 4

## Clc1cc(Cl)cc(CNCc2cccnc2)c1
MAX_EFFECT 23.51816444
  PXC50: < 2.7

## OCCCNc1ccnc(Nc2cccc(F)c2)n1
MAX_EFFECT 28.51637765
  PXC50: < 4

## Clc1cc(Cl)cc(CNCc2ccncc2)c1
MAX_EFFECT 36.1376673
  PXC50: < 2.7

## COc1ccncc1NC(=O)N1CCCc2ccccc21
MAX_EFFECT 36.98113208
  PXC50: < 4

## CCNc1nc(C#N)nc(Nc2ccccc2)n1
MAX_EFFECT 38.88888889
  PXC50: < 4

## C[C@H](CO)Nc1ccnc(Nc2cccc(C(F)(F)F)c2)n1
MAX_EFFECT 43.93063584
  PXC50: < 4

## CN(CCO)c1ccnc(Nc2ccc(F)c(F)c2)n1
BOTTOM 0.294483603, HILLSLOPE 0.87168646, MAX_EFFECT 90.28037383, TOP 97.37088088
  PXC50: 5.27

## Cn1ncc2c(NCCO)nc(Nc3ccc(F)cc3)nc21
BOTTOM 3.895127381, HILLSLOPE 1.044427324, MAX_EFFECT 67.40740741, TOP 80.2965153
  PXC50: 4.65

## Clc1cc(Cl)cc(NCc2ncc[nH]2)c1
BOTTOM -1.539697056, HILLSLOPE 1.029999783, MAX_EFFECT 60.61185468, TOP 100.0
  PXC50: 2.93

## OCCNc1nccc(Cl)n1
MAX_EFFECT 0.560747664
  PXC50: < 4

## c1ccc(-c2nc(-n3cnnc3)c3ccccc3n2)cc1
MAX_EFFECT 0.740740741
  PXC50: < 4

## NS(=O)(=O)c1cccnc1Nc1ccc(F)cc1
MAX_EFFECT 1.518026565
  PXC50: < 4

## Cn1cc(C(=O)N2CCc3ccccc32)c2ccccc21
MAX_EFFECT 1.851851852
  PXC50: < 4

## NS(=O)(=O)c1cccn2c1nc1cccnc12
MAX_EFFECT 1.851851852
  PXC50: < 4

## C[C@@H](CO)Nc1nccc(Nc2ccc(F)c(F)c2)n1
MAX_EFFECT 2.697495183
  PXC50: < 4

## COc1ccccc1NC(=O)Nc1cccc(O)c1
MAX_EFFECT 2.803738318
  PXC50: < 4

## COc1ccccc1NC(=O)Nc1c[n+]([O-])ccc1OC
MAX_EFFECT 3.018867925
  PXC50: < 4

## NS(=O)(=O)c1cccnc1Nc1cccc(O)c1
MAX_EFFECT 3.333333333
  PXC50: < 4

## COc1cc(NC(=O)c2cccc3cccnc23)c(OC)cc1Cl
MAX_EFFECT 3.703703704
  PXC50: < 4

## C[C@H](CO)Nc1nccc(Cl)n1
MAX_EFFECT 4.672897196
  PXC50: < 4

## CN(CCO)c1nccc(Cl)n1
MAX_EFFECT 5.046728972
  PXC50: < 4

## CC(C)Nc1nc(NCCO)c2cnn(C)c2n1
MAX_EFFECT 5.313092979
  PXC50: < 4

## COc1ccc(Nc2ncccc2S(N)(=O)=O)cc1C(F)(F)F
MAX_EFFECT 5.780346821
  PXC50: < 4

## COC(=O)c1ccc(OC)c(NC(=O)Nc2ccccc2OC)c1
MAX_EFFECT 5.794392523
  PXC50: < 4

## COc1ccccc1NC(=O)Nc1cc(C(=O)O)ccc1OC
MAX_EFFECT 5.794392523
  PXC50: < 4

## COc1ccncc1NC(=O)N1CCOc2ccccc21
MAX_EFFECT 6.037735849
  PXC50: < 4

## C[C@H](CO)Nc1nccc(Nc2ccc(F)c(F)c2)n1
MAX_EFFECT 6.165703276
  PXC50: < 4

## N#Cc1c(N)nc(-c2ccccc2)nc1C(F)(F)F
MAX_EFFECT 6.666666667
  PXC50: < 4

## C[C@@H](CO)Nc1nccc(Cl)n1
MAX_EFFECT 6.91588785
  PXC50: < 4

## NS(=O)(=O)c1cccnc1NC1CCCC1
MAX_EFFECT 6.986027944
  PXC50: < 4

## NS(=O)(=O)c1cccnc1Nc1cc(O)ccn1
MAX_EFFECT 7.407407407
  PXC50: < 4

## Cc1cc(CNc2cc(Cl)cc(Cl)c2)no1
MAX_EFFECT 7.456978967
  PXC50: < 2.7

## Clc1cc(Cl)cc(NCCc2ccccc2)c1
MAX_EFFECT 9.751434034
  PXC50: < 2.7

## Cn1ncc2c(NCCO)nc(N3CCCCC3)nc21
MAX_EFFECT 10.78998073
  PXC50: < 4

## COc1cc(NC(=O)c2cccs2)c2ncccc2c1
MAX_EFFECT 11.11111111
  PXC50: < 4

## CN1CCn2cc/c(=N\c3ccc(F)c(F)c3)nc21
MAX_EFFECT 18.13084112
  PXC50: < 4

## Nc1nc(-c2ccccc2)cn1NC(=O)Nc1ccccc1F
MAX_EFFECT 18.14814815
  PXC50: < 4

## CC(NCc1cc(Cl)cc(Cl)c1)C1CCS(=O)(=O)CC1 (stereo not drawn)
MAX_EFFECT 19.31166348
  PXC50: < 2.7

## COc1cccc(NC(=O)N2CCOc3ccccc32)c1
MAX_EFFECT 19.53578337
  PXC50: < 4

## Cc1cnn(C)c1CNc1cc(Cl)cc(Cl)c1
MAX_EFFECT 23.51816444
  PXC50: < 2.7

## C[C@H](CO)Nc1ccnc(Nc2cccc(F)c2)n1
MAX_EFFECT 26.58959538
  PXC50: < 4

## C[C@@H](CO)Nc1ccnc(Nc2cccc(F)c2)n1
MAX_EFFECT 30.05780347
  PXC50: < 4

## COc1cccc(NC(=O)N2CCCc3ccccc32)c1
MAX_EFFECT 45.28301887
  PXC50: < 4

## Cn1ncc2c(NC3CC3)nc(Nc3ccc(F)c(F)c3)nc21
MAX_EFFECT 47.9245283
  PXC50: < 4

## NS(=O)(=O)c1cccnc1Nc1ccc(F)c(F)c1
MAX_EFFECT -0.759013283
  PXC50: < 4

## CCc1cc2c(NC(CC(C)C)C(=O)O)nc(C)nc2s1 (stereo not drawn)
MAX_EFFECT 8.0
  PXC50: < 4
MAX_EFFECT 13.22751323
  PXC50: < 4

## O=C(NC1CCCC1)c1ccc2ccc(N3CCCCC3)n2c1
MAX_EFFECT 36.52968037
  PXC50: < 4
MAX_EFFECT 39.81132075
  PXC50: < 4

## O=C(NCC1(O)CCCCC1)c1cc(=O)c2ccc(F)c(O)c2o1
MAX_EFFECT 5.582137161
  PXC50: < 4
MAX_EFFECT 7.485604607
  PXC50: < 4

## CCn1ncc(-c2cc(C(F)(F)F)nc(N3CCC(N)CC3)n2)c1C
MAX_EFFECT 0.522193211
  PXC50: < 4
MAX_EFFECT 1.305483029
  PXC50: < 4

## OB1OC(CN2CCOCC2)c2ccccc21 (stereo not drawn)
MAX_EFFECT 9.245283019
  PXC50: < 4
MAX_EFFECT 9.589041096
  PXC50: < 4
